# Screen size: about 310,000 compounds; about 3,600 (1.2%) were called active.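 The calls were made as follows: active = ratio plate-corrected score three or more library SD toward inhibition, starting fluorescence score within five deviations; inactive = the rest.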 The sample as a whole holds a higher share of actives than the screen did.
# Target: Anoctamin-1 (Mus musculus) (UniProt Q8BHY3)
# Assay: TMEM16A chloride channel inhibitors, primary screen, cell-based, HTS (AID 588511);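 as to normalized B-score (activity score, 25-100; higher = stronger inhibition): score derived from kinetic fluorescence span divided by baseline fluorescence per well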
# Settings: HEK293 TMEM16A/YFP iodide influx fluorescence, ionomycin; at 10 µM
# Sequence of Anoctamin-1 (Mus musculus) (Q8BHY3 whole entry, looked up): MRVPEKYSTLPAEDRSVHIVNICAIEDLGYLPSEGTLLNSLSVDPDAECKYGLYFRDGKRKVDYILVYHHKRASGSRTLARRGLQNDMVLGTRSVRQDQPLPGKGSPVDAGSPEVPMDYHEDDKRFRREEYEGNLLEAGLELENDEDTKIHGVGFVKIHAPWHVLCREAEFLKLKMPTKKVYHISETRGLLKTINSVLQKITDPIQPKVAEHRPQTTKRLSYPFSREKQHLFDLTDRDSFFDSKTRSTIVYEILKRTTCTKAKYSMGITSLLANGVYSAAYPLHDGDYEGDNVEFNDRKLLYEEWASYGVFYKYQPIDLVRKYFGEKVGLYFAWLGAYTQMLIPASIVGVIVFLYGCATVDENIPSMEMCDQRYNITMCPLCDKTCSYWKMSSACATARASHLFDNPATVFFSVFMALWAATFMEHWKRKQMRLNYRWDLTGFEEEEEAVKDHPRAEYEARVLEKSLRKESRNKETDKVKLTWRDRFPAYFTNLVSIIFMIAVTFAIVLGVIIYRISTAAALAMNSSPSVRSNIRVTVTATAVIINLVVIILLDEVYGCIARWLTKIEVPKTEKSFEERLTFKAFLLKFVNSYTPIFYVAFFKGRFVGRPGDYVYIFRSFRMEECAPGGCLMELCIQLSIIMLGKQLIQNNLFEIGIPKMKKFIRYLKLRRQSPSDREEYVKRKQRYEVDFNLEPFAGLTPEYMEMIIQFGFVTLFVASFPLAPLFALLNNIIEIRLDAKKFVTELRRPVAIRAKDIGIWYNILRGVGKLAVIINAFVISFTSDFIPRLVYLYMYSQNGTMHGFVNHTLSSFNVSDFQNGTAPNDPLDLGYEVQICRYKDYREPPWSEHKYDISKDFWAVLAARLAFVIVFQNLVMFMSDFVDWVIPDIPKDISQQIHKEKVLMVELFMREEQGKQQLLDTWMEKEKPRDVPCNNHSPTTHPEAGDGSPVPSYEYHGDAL
row,SMILES,"normalized B-score (activity score, 25-100; higher = stronger inhibition)"
1,Cc1nc(SCC(=O)N2CCc3ccccc3C2)c2c(C)c(C)sc2n1,100 (active)
2,NS(=O)(=O)c1ccc(N=Cc2ccc(Br)s2)cc1,inactive
3,C#CCOCCOCCOCCNc1nc(N2CCN(C(=O)CCCCCCCCCCNC(=O)[C@H]([C@@H](C)CC)n3cc(CCCCN=C(N)N)nn3)CC2)nc(N2CCN(C(=O)CCCCCCCCCCNC(=O)[C@H](CO)n3cc(CCCSC)nn3)CC2)n1,inactive
4,CCCc1nc(SCC(=O)N2CCCC2)c2c(=O)n(C)c(=O)n(C)c2n1,inactive
5,Cc1cc(C)c(S(=O)(=O)c2cc(F)ccc2C)c(=O)[nH]1,inactive
6,O=C(NCCc1ccc(Cl)cc1)c1cccc(N2CCCC2=O)c1,inactive
7,CN(C)CCCN1C(=O)CSC1c1ccc([N+](=O)[O-])cc1 (stereo not given),inactive
8,COC(C(=O)Nc1ccc(C(C)=O)cc1)c1ccccc1 (stereo not given),inactive
9,S=C(NN=C1CCN(Cc2ccccc2)CC1)NC1CCCCC1,inactive
10,CCOC(=O)Cc1c(C)nc2c(C#N)c(C)nn2c1C,inactive
11,CCc1ccc(C2C(C#N)=C(N)N(N3CCOCC3)C3=C2C(=O)CC(C)(C)C3)s1 (stereo not given),inactive
12,CS(=O)(=O)N(CC(=O)N1CCOCC1)c1cccc(Cl)c1Cl,inactive
13,Cc1ccc(C(=O)NNC(=O)C(C)Oc2ccc3ccccc3c2)o1 (stereo not given),inactive
14,CN(c1ccc(C(=O)N2CCc3ccccc3C2)cc1)S(C)(=O)=O,inactive
15,CC1CCN(Cc2nc3c(c(=O)n(C)c(=O)n3C)n2CCc2ccccc2)CC1,inactive
16,COc1cc(NC(=O)c2ccc(-c3csc(C)n3)cc2)c(OC)cc1Cl,inactive
17,Oc1ccccc1N1CCN(c2ncnc3sc(-c4ccccc4)cc23)CC1,inactive
18,O=C(CC(Cc1ccccc1)C(=O)O)NCCc1ccc2c(c1)OCO2 (stereo not given),inactive
19,CCCCn1c(N)c(N(CC(C)C)C(=O)CN(C)S(=O)(=O)c2ccc(F)cc2)c(=O)[nH]c1=O,inactive
20,Cc1nnc(SCCCCSc2nnc(C)c(=O)[nH]2)[nH]c1=O,inactive
21,COc1ccc(CCNC(=O)C2CCCN(Cc3nc(-c4cccc(Cl)c4)oc3C)C2)cc1OC (stereo not given),100 (active)
22,CC1CCN(C(=O)CN(c2ccc(Oc3ccccc3)cc2)S(C)(=O)=O)CC1,inactive

row,SMILES,"normalized B-score (activity score, 25-100; higher = stronger inhibition)"
1,CCCCCCCCCCCCN1C(=O)CSC1c1cccnc1 (stereo not given),25 (active)
2,Cc1cccc(NC(=O)CSc2nnc(CCCCCNC(=O)OC(C)(C)C)o2)c1C,inactive
3,N#Cc1c(-c2ccc(F)cc2)nc(-c2ccccc2)[nH]c1=O,inactive
4,CC1=NN(c2cccc(Cl)c2)C(=O)C12CC(C)=C(C)CS2 (stereo not given),100 (active)
5,Cc1cnc(C)c(N2CCN(C(=O)C3CCC(=O)N(CCc4cccc(F)c4)C3)CC2)n1 (stereo not given),inactive
6,O=C(CSCc1ccc(Cl)cc1)N1CCN(Cc2ccc3c(c2)OCO3)CC1,100 (active)
7,Cc1ccc2c(c1)N(CC(=O)N1CCCC(C)C1)C(=O)CO2 (stereo not given),inactive
8,CCCCNC(=O)CSc1nc2n[nH]c(C)c2c(=N)n1-c1cccc(Cl)c1C,25 (active)
9,CS(=O)(=O)N(CC(=O)N1CCN(c2ccc(F)cc2)CC1)C1CCCCC1,inactive
10,Oc1cc2c(cc1O)CN(C(=S)NCCc1ccc(Cl)cc1)CCC2,25 (active)
11,Cc1ccsc1C(=O)N[C@@H](C)c1nnc2ccccn12,inactive
12,CCC1CCCCN1C(=S)Nc1ccc(SC(F)F)cc1 (stereo not given),inactive
13,O=C(Cc1c(F)cccc1Cl)Nc1ncc([N+](=O)[O-])s1,100 (active)
14,CCCc1cc(=S)n2c([nH]c3ccccc32)c1C#N,25 (active)
15,CC(=O)c1cc(CN2CCC(C(=O)Nc3cccc(-c4cscn4)c3)CC2)cs1,25 (active)
16,COc1cccc(-c2nc(CS(=O)(=O)CC(=O)NCCc3ccc(OC)c(OC)c3)c(C)o2)c1,inactive
17,O=C(Nc1cccc2ccccc12)N1CCN(Cc2ccc3c(c2)OCO3)CC1,inactive
18,Cc1cccc(C)c1N1C(=O)CN(Cc2ccccc2)C1=S,inactive
19,COc1ccc(/C=C(\C#N)c2c[nH]c3ccccc23)cc1,inactive
20,CCOC(=O)c1cccc(NC(=O)CCOc2ccccc2)c1,inactive
21,CCN1CC=C2C(C#N)=C(N)C(C#N)(C#N)[C@H](c3ccoc3)[C@H]2C1,inactive
22,Cc1cc(C)cc(NS(=O)(=O)c2ccc(Oc3ncc(C(F)(F)F)cc3Cl)cc2)c1,25 (active)

row,SMILES,"normalized B-score (activity score, 25-100; higher = stronger inhibition)"
1,CC(C)/C=N/NC(=O)c1cc(Br)ccc1O,inactive
2,CCc1nc(C)ccc1OCC(=O)N(CC)CC,inactive
3,COc1cc(CC(=O)NCc2cccs2)cc(OC)c1OC,inactive
4,Cc1nn(C)c(Oc2ccccc2)c1CCNS(=O)(=O)c1ccc(F)cc1,inactive
5,CCOc1ccc(NC(=O)CCCCCN2C(=O)[C@@H]3Cc4ccccc4CN3C2=O)cc1,inactive
6,CCCn1nnnc1NCc1ccc(OC)cc1,inactive
7,O=C(Nc1cc(-c2ccccc2)nn1-c1ccccc1F)c1ccc([N+](=O)[O-])cc1,inactive
8,CCCCOC(=O)CCCc1ccc([N+](=O)[O-])cc1[N+](=O)[O-],inactive
9,COc1cccc(CNS(=O)(=O)c2ccc3c(c2)CC(C)N3C(=O)C2CCC2)c1 (stereo not given),100 (active)
10,Cc1ccc(OCc2cc(C(=O)N(C)CCc3ccccc3)no2)cc1C,inactive
11,O=C(CC(O)(C(F)(F)F)C(F)(F)F)Nc1ccc(Cl)c(Cl)c1,100 (active)
12,CCCC(=O)Nc1ccccc1N1CCN(C(=O)c2ccccc2)CC1,25 (active)
13,CCOC(=O)CCc1c(C)c(C#N)c2[nH]c3ccccc3n2c1=O,inactive
14,O=C(NC1CCC(O)CC1)c1ccccc1OCc1ccc(F)cc1 (stereo not given),inactive
15,CN1CCC(=O)N([C@H](CO)Cc2ccccc2)CC1,inactive
16,O=C1CCC(=O)N(O)CCCCCNC(=O)CCC(=O)N(O)CCCCCNC(=O)CCC(=O)N(O)CCCCCN1,inactive
17,Cc1[nH]n(-c2cccc(Cl)c2)c(=O)c1/C=N/n1c(C)nc2ccccc2c1=O,inactive
18,CC(=O)NC1C(Oc2ccc(C=O)cc2)OC(COC(C)=O)C(OC(C)=O)C1OC(C)=O (stereo not given),inactive
19,CN(C)CCCO/N=C(\c1ccccc1)c1ccncc1,inactive
20,Cc1ccc(NC(=O)CSc2nn3c(=O)c(C)nnc3s2)cc1Cl,inactive
21,CC(C)(C)c1ccc(CCC2OCC(CN3CCOCC3)O2)cc1 (stereo not given),inactive

# Source: PubChem BioAssay AID588511 (Johns Hopkins Ion Channel Center, 2011)
